This note sets out measurements from PubChem BioAssay (Tox21).

Values joined by “and” are separate entries in the source; they are usually repeats but may differ in a detail not shown here. Equal values may be shown once. Records with an inconclusive call do not appear. Active and inactive are the calls of the source. Calls follow the shape of the dose curve; as a rule, active = well fitted inhibition curve with a large enough effect in the signal ratio in the repeat runs (not every such curve was filed as active); inconclusive = weak or mixed curves, or effect the other way; inactive = no such curve, though single readings can be large or run the other way; the % refers to the signal ratio.
% is scaled to controls: 0 for no effect and ±100 for the full control effect; potency is read from the fitted curve at half-maximal effect.

Chain of Glucocorticoid receptor (Homo sapiens) (P04150 whole entry, looked up): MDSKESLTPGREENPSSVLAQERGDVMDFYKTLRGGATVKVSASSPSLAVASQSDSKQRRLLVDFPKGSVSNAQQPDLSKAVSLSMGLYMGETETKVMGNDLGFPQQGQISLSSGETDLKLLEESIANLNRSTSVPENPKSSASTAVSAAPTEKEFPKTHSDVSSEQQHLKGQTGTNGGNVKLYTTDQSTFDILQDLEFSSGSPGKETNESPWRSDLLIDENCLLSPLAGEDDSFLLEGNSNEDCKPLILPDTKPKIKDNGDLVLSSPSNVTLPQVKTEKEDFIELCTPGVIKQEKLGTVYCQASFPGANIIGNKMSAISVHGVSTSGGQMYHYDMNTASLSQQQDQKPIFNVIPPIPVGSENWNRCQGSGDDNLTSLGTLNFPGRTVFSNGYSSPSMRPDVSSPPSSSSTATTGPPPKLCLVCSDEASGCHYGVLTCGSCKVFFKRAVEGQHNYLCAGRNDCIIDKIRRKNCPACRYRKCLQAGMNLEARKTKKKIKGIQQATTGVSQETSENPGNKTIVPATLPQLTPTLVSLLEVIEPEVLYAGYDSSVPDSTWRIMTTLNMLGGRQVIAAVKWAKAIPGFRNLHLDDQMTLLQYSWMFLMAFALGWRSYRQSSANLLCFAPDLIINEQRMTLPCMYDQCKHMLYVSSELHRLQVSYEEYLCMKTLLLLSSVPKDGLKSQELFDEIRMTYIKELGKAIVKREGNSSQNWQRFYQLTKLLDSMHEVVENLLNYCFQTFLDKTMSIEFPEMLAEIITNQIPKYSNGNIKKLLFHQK

This test deals with Glucocorticoid receptor (Homo sapiens) (UniProt P04150). Kind of test: qHTS assay to identify small molecule antagonists of the glucocorticoid receptor (GR) signaling pathway (AID 720692). As to conditions: GR-bla HeLa, beta-lactamase FRET ratio, dexamethasone-stimulated, 18 h; series mostly up to 58.5 µM; activity change, negative = inhibition: at the top concentration. From the text:
U.S. Tox21 Program National Center for Advancing Translational Sciences [NCATS] NIH Chemical Genomics Center [NCGC] U.S. Environmental Protection Agency [EPA] National Institutes of Environmental Health Sciences [NIEHS] National Toxicology Program [NTP] U.S. Food and Drug Administration [FDA] Tox21 Assay Overview: The Glucocorticoid receptor (GR) is one of the members of the nuclear receptor family of ligand-dependent transcription factors. GR plays a critical role in carbohydrate, protein and lipid metabolisms and programmed cell death. CellSensor GR-bla HeLa cell line (Invitrogen) contains a beta-lactamase reporter gene under the control of the glucocorticoid response element stably integrated into HeLa cells, a cervical cancer cell line that expresses glucocorticoid receptor. The activation of the reporter gene under culture conditions can be detected by fluorescence intensity. This cell line has been used to screen the Tox21 10K compound library and to identify the compounds that inhibit the GR signaling.
Tox21 Assay Protocol Summary: The GR-bla HeLa cells were dispensed at 1500 cells/5 ul/well in 1536-well black wall/clear bottom plates using a Multidrop Combi (ThermoFisher Scientific, Waltham, MA) dispenser. After the assay plates were incubated at a 37 C/5% CO2 incubator for 4 hours, 23 nL of compounds dissolved in DMSO, positive controls or DMSO only was transferred to the assay plate by a pintool station (Kalypsys, San Diego, CA), followed by addition of 1 uL of dexamethasone (5 nM, final concentration in the well). The plates were incubated at 37 C for 18 hours. After 1 uL of LiveBLAzerTM B/G FRET substrate was added using a Flying Reagent Dispenser (Aurora Discovery, San Diego, CA), the plates were incubated at room temperature for 2 hours, and fluorescence intensity was measured by an Envision plate reader (PerkinElmer, Shelton, CT).
For orientation: Quantitative high-throughput screening tests each substance at several concentrations.
On to `CCOP(=S)(OCC)SCSc1ccc(Cl)cc1`, for which the Potency entry was “inactive”.
Take `CN/C(=N\[N+](=O)[O-])NCC1CCOC1` (stereo not given): the “activity change, negative = inhibition” value was -4.58% (inactive).
As for `c1cc[c]([Hg][c]2ccccc2)cc1`, the Potency was 0.347 µM (active).
The same measure, in the same setting: to `CCN(CC)C(=O)[C@@H]1C=C2c3cccc4[nH]cc(c34)C[C@H]2N(C)C1` belongs “inactive”.
As for `CCOP(=S)(Oc1cnc(C(C)(C)C)nc1)OC(C)C` (stereo not given), the “activity change, negative = inhibition” value was 0.732% (inactive).
Still for that read-out and setting: then `Cc1ncsc1CCCl`, with 8.64% (inactive).
`CCCCN(CCCCO)N=O`: the “activity change, negative = inhibition” value was 3.18% (inactive).
Still for that read-out and setting: then `ClC(Br)Br`, with 10.7% (inactive).
Turning to `C[C@H]1CCC[C@H](O)CCCCCc2cc(O)cc(O)c2C(=O)O1`, the Potency was 21.3 µM (active) and 39.2 µM (active).
For `CC(C)NCC(O)c1ccc(N)c(C#N)c1` (stereo not given), the “activity change, negative = inhibition” value is -0.366% (inactive).
Still for that read-out and setting: to `CC1(C)COP(Oc2ccccc2)OC1` belongs 8.6% (inactive); to `CCC/C(=N\OCC)C1=C(O)CC(CC(C)SCC)CC1=O` (stereo not given), -8.93% [at 78.9 µM] (inactive); to `O=C(NCO)NCO`, 8.24% [at 78.9 µM] (inactive).
On the same count and under the same terms, then `N#Cc1ccncc1`, with 7.06% [at 78.9 µM] (inactive).
For the compound `C[C@]12CC[C@H]3[C@@H](CC=C4C[C@@H](O)CC[C@@]43C)[C@@H]1CC[C@@H]2O`, the Potency was 6.01 µM (active).
Consider `CCCCOP(=O)(O)OCCCC`, for which the “activity change, negative = inhibition” value was -6.76% (inactive).
On the same count and under the same terms, to `ClCC(Cl)(Cl)Cl` belongs 11.5% [at 78.9 µM] (inactive); to `CC(=O)Nc1cc([As](=O)(O)O)ccc1O`, 7.5% (inactive); to `CCCCOC(=O)c1ccccc1N`, 12% [at 78.9 µM] (inactive).
The same measure, in the same setting: then `CCOP(=S)(OCC)SCSP(=S)(OCC)OCC`, with -24.9% (inactive); and `CCOC(=O)N(C)C(=O)CSP(=S)(OCC)OCC`, with -2.97% (inactive); and `O=C(CCCN1CCC(n2c(=O)[nH]c3ccccc32)CC1)c1ccc(F)cc1`, with 4.06% [at 27 µM] (inactive).
Same read-out and setting: then `C=C(C)CN(CC)c1c([N+](=O)[O-])cc(C(F)(F)F)cc1[N+](=O)[O-]`, with -1.42% (inactive); and `CCCSC(=O)Cl`, with -8.74% [at 78.9 µM] (inactive).
For `CCC(C)(C)c1cc(-n2nc3ccccc3n2)c(O)c(C(C)(C)CC)c1`, the “activity change, negative = inhibition” value was 7% [at 78.9 µM] (inactive).
Still for that read-out and setting: then `ClCCOCOCCCl`, with -2.39% [at 78.9 µM] (inactive); and `Clc1cccc(N2CCNCC2)c1`, with 6.85% (inactive).
On the same count and under the same terms, to `C(CCOCC1CO1)COCC1CO1` (stereo not given) belongs 9.2% (inactive).
`N#CC(CCc1ccc(Cl)cc1)(Cn1cncn1)c1ccccc1` (stereo not given): the Potency was 49 µM (active).
In the case of `OCCBr`, the “activity change, negative = inhibition” value was -2.42% (inactive).
Still for that read-out and setting: then `Cc1cc(C)c(C(=O)P(=O)(C(=O)c2c(C)cc(C)cc2C)c2ccccc2)c(C)c1`, with -24% (inactive); and `Cc1nnc2n1-c1sc(CCC(=O)N3CCOCC3)cc1C(c1ccccc1Cl)=NC2`, with 1.94% (inactive).
As to `Nc1cc(Cl)ccc1O`, the “activity change, negative = inhibition” value is -20.1% (inactive).
Take `C[C@]1(O)CC[C@H]2[C@@H]3CCC4=CC(=O)CC[C@]4(C)[C@@]3(F)[C@@H](O)C[C@@]21C`: the Potency was 1.51 µM (active) and 620 nM (active).
For the compound `O=[N+]([O-])c1ccc(CBr)cc1`, the “activity change, negative = inhibition” value was -0.323% [at 78.9 µM] (inactive).
Same read-out and setting: then `Nc1n[nH]c(N)n1`, with -0.139% [at 78.9 µM] (inactive); and `COc1cc(OC)nc(Sc2cccc(Cl)c2C(=O)O)n1`, with -14.4% (inactive); and `O=[N+]([O-])c1cccc2c([N+](=O)[O-])cccc12`, with -15.3% [at 78.9 µM] (inactive).
`CCOP(=S)(OCC)Oc1cc(-c2ccccc2)on1`: the “activity change, negative = inhibition” value is -21.1% (inactive).
Still for that read-out and setting: then `O=S(=O)(O)C(F)(F)C(F)(F)C(F)(F)C(F)(F)C(F)(F)C(F)(F)F`, with 2.11% (inactive).
